# Measured values from the supplement of paper PMC4466140.
# Columns and labels:
# Experiment in all cases: SPOT peptide array binding signal intensity (averaged, normalized) (arbitrary units (background-subtracted, floor 0; scale differs between SH3 domains)); higher = stronger binding of the SH3 domain to the peptide
# AgAbp1 = target: AgAbp1
# Method in brief: (§1)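 Binding signal is given in arbitrary units that differ between domains and is the normalized, background-subtracted spot intensity averaged across replicates. Each GST-SH3 fusion from one of four yeast species was made in E. coli BL21(DE3), purified on glutathione Sepharose and incubated at 10 μg/ml overnight at 4°C on cellulose-bound synthetic 15-mer peptides in which cysteines were replaced by serines. Detection used anti-GST antibody, an HRP anti-mouse secondary and luminol, followed by imaging and Genespotter quantification.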
# AgBbc1 = target: AgBbc1
# Method in brief: as §1
# AgBem1-D1 = target: AgBem1-D1
# Method in brief: as §1
# AgBzz1-D1 = target: AgBzz1-D1
# Method in brief: as §1
# AgBzz1-D2 = target: AgBzz1-D2
# Method in brief: as §1
# AgCyk3 = target: AgCyk3
# Method in brief: as §1
# AgFus1 = target: AgFus1
# Method in brief: as §1
# AgHof1 = target: AgHof1
# Method in brief: as §1
# AgHse1 = target: AgHse1
# Method in brief: as §1
# AgLsb1 = target: AgLsb1
# Method in brief: as §1
# AgLsb4 = target: AgLsb4
# Method in brief: as §1
# AgMyo5 = target: AgMyo5
# Method in brief: as §1
# AgNbp2 = target: AgNbp2
# Method in brief: as §1
# AgRvs167 = target: AgRvs167
# Method in brief: as §1
# AgSho1 = target: AgSho1
# Method in brief: as §1
# AgSla1-D1-D2 = target: AgSla1-D1-D2
# Method in brief: as §1
# AgSla1-D3 = target: AgSla1-D3
# Method in brief: as §1
# CaAbp1-D1 = target: CaAbp1-D1
# Method in brief: as §1
# CaAbp1-D2 = target: CaAbp1-D2
# Method in brief: as §1
# CaBbc1 = target: CaBbc1
# Method in brief: as §1
# CaBem1-D1 = target: CaBem1-D1
# Method in brief: as §1
# CaBzz1-D1 = target: CaBzz1-D1
# Method in brief: as §1
# CaBzz1-D2 = target: CaBzz1-D2
# Method in brief: as §1
# CaCyk3 = target: CaCyk3
# Method in brief: as §1
# CaFus1 = target: CaFus1
# Method in brief: as §1
# CaHof1 = target: CaHof1
# Method in brief: as §1
# CaHse1 = target: CaHse1
# Method in brief: as §1
# CaLsb1 = target: CaLsb1
# Method in brief: as §1
# CaLsb4 = target: CaLsb4
# Method in brief: as §1
# CaMyo5 = target: CaMyo5
# Method in brief: as §1
# CaNbp2 = target: CaNbp2
# Method in brief: as §1
# CaRvs167 = target: CaRvs167
# Method in brief: as §1
# CaRvs167-3 = target: CaRvs167-3
# Method in brief: as §1
# CaSho1 = target: CaSho1
# Method in brief: as §1
# CaSla1-D1-D2 = target: CaSla1-D1-D2
# Method in brief: as §1
# CaSla1-D3 = target: CaSla1-D3
# Method in brief: as §1
# ScAbp1 = target: ScAbp1
# Method in brief: as §1
# ScBbc1 = target: ScBbc1
# Method in brief: as §1
# ScBem1-D1 = target: ScBem1-D1
# Method in brief: as §1
# ScBzz1-D1 = target: ScBzz1-D1
# Method in brief: as §1
# ScBzz1-D2 = target: ScBzz1-D2
# Method in brief: as §1
# ScCyk3 = target: ScCyk3
# Method in brief: as §1
# ScFus1 = target: ScFus1
# Method in brief: as §1
# ScHof1 = target: ScHof1
# Method in brief: as §1
# ScHse1 = target: ScHse1
# Method in brief: as §1
# ScLsb1 = target: ScLsb1
# Method in brief: as §1
# ScLsb2 = target: ScLsb2
# Method in brief: as §1
# ScLsb3 = target: ScLsb3
# Method in brief: as §1
# ScLsb4 = target: ScLsb4
# Method in brief: as §1
# ScMyo3 = target: ScMyo3
# Method in brief: as §1
# ScMyo5 = target: ScMyo5
# Method in brief: as §1
# ScNbp2 = target: ScNbp2
# Method in brief: as §1
# ScPex13 = target: ScPex13
# Method in brief: as §1
# ScRvs167 = target: ScRvs167
# Method in brief: as §1
# ScSho1 = target: ScSho1
# Method in brief: as §1
# ScSla1-D1-D2 = target: ScSla1-D1-D2
# Method in brief: as §1
# ScSla1-D3 = target: ScSla1-D3
# Method in brief: as §1
# SpAbp1-D1 = target: SpAbp1-D1
# Method in brief: as §1
# SpBbc1 = target: SpBbc1
# Method in brief: as §1
# SpBzz1-D1 = target: SpBzz1-D1
# Method in brief: as §1
# SpBzz1-D2 = target: SpBzz1-D2
# Method in brief: as §1
# SpCyk3 = target: SpCyk3
# Method in brief: as §1
# SpHof1 = target: SpHof1
# Method in brief: as §1
# SpHof1-2 = target: SpHof1-2
# Method in brief: as §1
# SpHof1-3 = target: SpHof1-3
# Method in brief: as §1
# SpHse1 = target: SpHse1
# Method in brief: as §1
# SpLsb1 = target: SpLsb1
# Method in brief: as §1
# SpLsb4 = target: SpLsb4
# Method in brief: as §1
# SpMyo1 = target: SpMyo1
# Method in brief: as §1
# SpNbp2 = target: SpNbp2
# Method in brief: as §1
# SpPex13 = target: SpPex13
# Method in brief: as §1
# SpRvs167 = target: SpRvs167
# Method in brief: as §1
# SpSla1-D1-D2 = target: SpSla1-D1-D2
# Method in brief: as §1
# SpSla1-D3 = target: SpSla1-D3
# Method in brief: as §1
binder,measurement,setting,value
AGKRRLPLVRFKASD,SPOT peptide array binding signal intensity,AgAbp1,162
same,SPOT peptide array binding signal intensity,AgBbc1,109
same,SPOT peptide array binding signal intensity,AgBem1-D1,301
same,SPOT peptide array binding signal intensity,AgBzz1-D1,44
same,SPOT peptide array binding signal intensity,AgBzz1-D2,40.5
same,SPOT peptide array binding signal intensity,AgCyk3,5
same,SPOT peptide array binding signal intensity,AgFus1,783
same,SPOT peptide array binding signal intensity,AgHof1,84
same,SPOT peptide array binding signal intensity,AgHse1,1070
same,SPOT peptide array binding signal intensity,AgLsb1,4
same,SPOT peptide array binding signal intensity,AgLsb4,214
same,SPOT peptide array binding signal intensity,AgMyo5,2
same,SPOT peptide array binding signal intensity,AgNbp2,232
same,SPOT peptide array binding signal intensity,AgRvs167,6
same,SPOT peptide array binding signal intensity,AgSho1,218
same,SPOT peptide array binding signal intensity,AgSla1-D1-D2,736
same,SPOT peptide array binding signal intensity,AgSla1-D3,11.8
same,SPOT peptide array binding signal intensity,CaAbp1-D1,1220
same,SPOT peptide array binding signal intensity,CaAbp1-D2,806
same,SPOT peptide array binding signal intensity,CaBbc1,259
same,SPOT peptide array binding signal intensity,CaBem1-D1,80.5
same,SPOT peptide array binding signal intensity,CaBzz1-D1,125
same,SPOT peptide array binding signal intensity,CaBzz1-D2,147
same,SPOT peptide array binding signal intensity,CaCyk3,69
same,SPOT peptide array binding signal intensity,CaFus1,2040
same,SPOT peptide array binding signal intensity,CaHof1,0.75
same,SPOT peptide array binding signal intensity,CaHse1,71.5
same,SPOT peptide array binding signal intensity,CaLsb1,2
same,SPOT peptide array binding signal intensity,CaLsb4,173
same,SPOT peptide array binding signal intensity,CaMyo5,3
same,SPOT peptide array binding signal intensity,CaNbp2,384
same,SPOT peptide array binding signal intensity,CaRvs167,51.3
same,SPOT peptide array binding signal intensity,CaRvs167-3,226
same,SPOT peptide array binding signal intensity,CaSho1,613
same,SPOT peptide array binding signal intensity,CaSla1-D1-D2,162
same,SPOT peptide array binding signal intensity,CaSla1-D3,114
same,SPOT peptide array binding signal intensity,ScAbp1,146
same,SPOT peptide array binding signal intensity,ScBbc1,30.8
same,SPOT peptide array binding signal intensity,ScBem1-D1,68.5
same,SPOT peptide array binding signal intensity,ScBzz1-D1,24
same,SPOT peptide array binding signal intensity,ScBzz1-D2,44
same,SPOT peptide array binding signal intensity,ScCyk3,71
same,SPOT peptide array binding signal intensity,ScFus1,584
same,SPOT peptide array binding signal intensity,ScHof1,5.5
same,SPOT peptide array binding signal intensity,ScHse1,2480
same,SPOT peptide array binding signal intensity,ScLsb1,4.5
same,SPOT peptide array binding signal intensity,ScLsb2,6.5
same,SPOT peptide array binding signal intensity,ScLsb3,478
same,SPOT peptide array binding signal intensity,ScLsb4,25.5
same,SPOT peptide array binding signal intensity,ScMyo3,5
same,SPOT peptide array binding signal intensity,ScMyo5,3
same,SPOT peptide array binding signal intensity,ScNbp2,626
same,SPOT peptide array binding signal intensity,ScPex13,6.75
same,SPOT peptide array binding signal intensity,ScRvs167,364
same,SPOT peptide array binding signal intensity,ScSho1,2030
same,SPOT peptide array binding signal intensity,ScSla1-D1-D2,1180
same,SPOT peptide array binding signal intensity,ScSla1-D3,9.75
same,SPOT peptide array binding signal intensity,SpAbp1-D1,592
same,SPOT peptide array binding signal intensity,SpBbc1,5.25
same,SPOT peptide array binding signal intensity,SpBzz1-D1,180
same,SPOT peptide array binding signal intensity,SpBzz1-D2,1
same,SPOT peptide array binding signal intensity,SpCyk3,67
same,SPOT peptide array binding signal intensity,SpHof1,481
same,SPOT peptide array binding signal intensity,SpHof1-2,99.5
same,SPOT peptide array binding signal intensity,SpHof1-3,412
same,SPOT peptide array binding signal intensity,SpHse1,536
same,SPOT peptide array binding signal intensity,SpLsb1,17
same,SPOT peptide array binding signal intensity,SpLsb4,354
same,SPOT peptide array binding signal intensity,SpMyo1,3.5
same,SPOT peptide array binding signal intensity,SpNbp2,1010
same,SPOT peptide array binding signal intensity,SpPex13,42.5
same,SPOT peptide array binding signal intensity,SpRvs167,248
same,SPOT peptide array binding signal intensity,SpSla1-D1-D2,4
same,SPOT peptide array binding signal intensity,SpSla1-D3,17.5
VGFRLALKFPSRITG,SPOT peptide array binding signal intensity,AgAbp1,156
same,SPOT peptide array binding signal intensity,AgBbc1,89.2
same,SPOT peptide array binding signal intensity,AgBem1-D1,596
same,SPOT peptide array binding signal intensity,AgBzz1-D1,231
same,SPOT peptide array binding signal intensity,AgBzz1-D2,180
same,SPOT peptide array binding signal intensity,AgCyk3,107
same,SPOT peptide array binding signal intensity,AgFus1,3790
same,SPOT peptide array binding signal intensity,AgHof1,137
same,SPOT peptide array binding signal intensity,AgHse1,3050
same,SPOT peptide array binding signal intensity,AgLsb1,17.2
same,SPOT peptide array binding signal intensity,AgLsb4,1990
same,SPOT peptide array binding signal intensity,AgMyo5,9.5
same,SPOT peptide array binding signal intensity,AgNbp2,1370
same,SPOT peptide array binding signal intensity,AgRvs167,55.5
same,SPOT peptide array binding signal intensity,AgSho1,2510
same,SPOT peptide array binding signal intensity,AgSla1-D1-D2,505
same,SPOT peptide array binding signal intensity,AgSla1-D3,31
same,SPOT peptide array binding signal intensity,CaAbp1-D1,766
same,SPOT peptide array binding signal intensity,CaAbp1-D2,1210
same,SPOT peptide array binding signal intensity,CaBbc1,179
same,SPOT peptide array binding signal intensity,CaBem1-D1,147
same,SPOT peptide array binding signal intensity,CaBzz1-D1,976
same,SPOT peptide array binding signal intensity,CaBzz1-D2,473
same,SPOT peptide array binding signal intensity,CaCyk3,118
same,SPOT peptide array binding signal intensity,CaFus1,5990
same,SPOT peptide array binding signal intensity,CaHof1,13.8
same,SPOT peptide array binding signal intensity,CaHse1,966
same,SPOT peptide array binding signal intensity,CaLsb1,25
same,SPOT peptide array binding signal intensity,CaLsb4,716
same,SPOT peptide array binding signal intensity,CaMyo5,105
